Here are results for 100 compounds from PubChem BioAssay AID435019 (Southern Research Specialized Biocontainment Screening …, 2010).

Among all 2,300 compounds or so, about 1,200 (52%) were called active. The rule behind the calls is not given here. The set was probably picked from earlier hits. The list shows a part of the results. A call without a number means that no potency is given here. Potency and affinity values are given separately.

The test can be described thus: mammalian cell cytotoxicity, dose response, cytotoxicity control for M. tuberculosis inhibitor project (AID 435019).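 Note: lower values mean fewer viable cells so more cytotoxicity.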 Conditions: cytotoxicity counter-screen; series mostly up to 40 µM.
Consider `N#Cc1cccc(NC(=O)N2CCC(c3nc4c(nnn4Cc4cccc(Cl)c4)c(=O)[nH]3)CC2)c1`, for which the outcome was inactive. Consider `CCOC(=O)c1ccc(Oc2nc(NC(C)(C)C)nc(N(C)C)n2)cc1`, for which the call was inactive.

For the compound `CN(C)S(=O)(=O)c1cccc(NC(=O)CCc2nc3sc4c(c3c(=O)[nH]2)CCCC4)c1`, the compound was called inactive.

Regarding `Cc1cc(OCc2nc3ccccc3s2)ccc1N`, the compound was called inactive. Take `CCCC(=O)OCCNc1cc(SCCC(=O)OC)c2nonc2c1[N+](=O)[O-]`: the outcome was inactive. With `CCOC(=O)c1nn(-c2ccc(C)c(C)c2)cc1O` the entry was “inactive”; with `CCn1cc(Br)c(C(=O)Nc2ccc(C(=O)OC(C)C)cc2)n1`, “inactive”; with `C=CC[N@@+]12CC[C@]34c5ccccc5N5/C=C6\C7N(/C=C(\C53)[C@@H](C[C@@H]41)/C(=C/CO)C2)c1ccccc1[C@@]71CC[N@@+]2(CC=C)C/C(=C\CO)[C@@H]6C[C@@H]12` (stereo not given in full), “inactive”. In the case of `Cc1cccc(C(=O)OCC(=O)N2CCc3ccccc3C2)c1O`, the call was inactive. With `CC(C)c1ccc2[nH]c(O)c(N=NC(=O)c3ccc(CSc4nncn4C)cc3)c2c1`, the compound was called inactive. Take `COC(=O)N/N=C/c1c[n+]([O-])c2ccccc2[n+]1[O-]`: the call was inactive.

`N[C@@H](CCl)C(=O)O`: the compound was classed as inactive. Regarding `Cc1ccc(NC(=O)C2=C(O)CCn3c2nc2ccccc23)cc1`, the call was inactive. To `O=C(CSc1nc2ccccc2c(=O)[nH]1)NCc1ccc(Cl)cc1` belongs “inactive”; to `CC(C)NC(=O)c1onc(CSc2ccc(F)c(F)c2)c1C(=O)O`, “inactive”.

On to `CCN(Cc1ccncc1)Cc1nc(-c2ccc(C(=O)OC)cc2)no1`, for which the result was inactive. As to `Cc1ccc(-c2noc(-c3cc4ccccc4oc3=O)n2)cc1`, the compound was classed as inactive. With `COc1ccc(-c2oc3cccnc3c2/C=C/c2ccc(OC)c(OC)c2)cc1`, the result was inactive.

Turning to `O=C(NCC1CC1)c1cc([N+](=O)[O-])cc([N+](=O)[O-])c1`, the compound was called inactive.

Consider `CCOc1cc(C=O)cc(N=Nc2cccc([N+](=O)[O-])c2)c1O`, for which the call was inactive. With `CCOC(=O)c1ccc(N=Cc2c(O)c3ccccc3oc2=O)cc1` the entry was “inactive”; with `N/C(=N\OC(=O)CCC1CCCC1)c1cccc([N+](=O)[O-])c1`, “inactive”; with `CCOC(=O)/C(=N\Nc1ccc(Br)cc1)N1CC(C)OC(C)C1` (stereo not given), “inactive”. With `CC(C)(C)c1ccc(OCCC(=O)OCC(=O)NC(=O)NC2CCCC2)cc1` the entry was “inactive”. With `CC(OC(=O)CCN=C1NS(=O)(=O)c2ccccc21)C(=O)Nc1ccc(F)c(F)c1F` (stereo not given) the entry was “inactive”; with `Nc1cnccc1C(=O)O`, “inactive”; with `O=C1CC(Nc2ccc3ccccc3c2)C(=O)N1Cc1ccccc1` (stereo not given), “inactive”. As for `Cc1c(C(=O)Oc2cccc3ccccc23)cnn1-c1ccccc1`, the compound was classed as inactive. Regarding `CC(=NCc1ccc2c(c1)OCO2)C1=C(O)c2ccccc2C1=O`, the compound was called inactive. Turning to `CCOC(=O)C1=C(C)Nc2nc(SCC(=O)OC)nn2C1c1cc(F)cc(F)c1` (stereo not given), the compound was classed as inactive. Turning to `CC(=O)Oc1ccc(/C=N\NC(=O)c2cc3c(ccc4ccccc43)o2)cc1`, the call was inactive. Regarding `COc1ccc(NC(=O)ON=C2c3ccccc3-c3ccccc32)cc1`, the compound was classed as inactive.

Take `COC(=O)Cc1ccc(NC(=S)Nc2ccccn2)cc1`: the compound was called inactive. Take `Nc1ccc(N=Nc2ccccc2)c2cccnc12`: the call was inactive. With `O=C(Nc1cccc(C(F)(F)F)c1)c1ccc2nc(-c3ccco3)c(-c3ccco3)nc2c1` the entry was “inactive”; with `Nc1cccc(-c2cc3ccccc3oc2=O)c1`, “inactive”; with `CCOC(=O)c1sc(C)c2c(=O)n(CC(=O)c3ccc(Br)cc3)nnc12`, “inactive”.

As to `CCOC(=O)Cn1nc(-c2ccccc2)nc1-c1ccccc1`, the compound was called inactive. On to `NC(N)=Nc1nc(-c2ccccc2)c2ccccc2n1`, for which the outcome was inactive. `CCOC(=O)c1ccc(N=Cc2nc3ccccc3n2C)cc1`: the outcome was inactive.

As to `CCOc1cc(/C=N/Nc2nc(Nc3ccccc3)nc(N3CCCCC3)n2)ccc1OCC(=O)O`, the call was inactive. Regarding `COC(=O)[C@@H](NC(=O)c1cc(COc2cncc(Cl)c2)on1)c1ccccc1`, the compound was called inactive.

As to `O=C(N/N=C\c1ccc[nH]1)c1cncc(Br)c1`, the compound was classed as inactive.

For the compound `O=C(O)C1CC=CCC1C(=O)NNc1ccccc1` (stereo not given), the compound was classed as inactive. Consider `O=c1oc2ccccc2c(Nc2ccccc2O)c1[N+](=O)[O-]`, for which the result was inactive. Take `COc1ccc(NC(=O)C2C3C=CC(O3)C2C(=O)NCc2cccnc2)cc1` (stereo not given): the result was inactive. Regarding `CCCC(O)(CCC)C(=O)NNc1ccc(C)cc1`, the result was inactive. To `CCc1nnc(NC(=O)CN2CCN(c3nc(-c4ccccc4)cs3)CC2)s1` belongs “inactive”.

Take `c1ccc2nc(-c3ccc(-n4ccnc4)cc3)ccc2c1`: the result was inactive.

`CCOC(=O)c1c(-c2ccc(OC)cc2)csc1NC(=O)CNCc1ccco1`: the compound was called inactive.

With `CCCCOc1ccc(C(=O)Oc2ccc(C)nc2)cc1`, the outcome was inactive.

Regarding `O=c1[nH][nH]cc1C=Nc1ccc(Oc2ccccc2)cc1`, the result was inactive. On to `CN(c1ccccc1)S(=O)(=O)c1cccc(C(=O)NCc2ccccc2CN2CCCC2)c1`, for which the compound was called inactive. Turning to `CN1C(=O)N(C)c2ccc(C=O)c3cccc1c23`, the compound was classed as inactive. To `COc1cc2[nH]c(Cl)c([N+](=O)[O-])c2cc1OC` belongs “inactive”; to `Cc1ccc(C)c(NC(CC(=O)c2ccccc2)C(=O)OCC(=O)c2cccs2)c1` (stereo not given), “inactive”; to `CCOc1ccc(NCc2cccn2-c2nnc(N3CCC(C(=O)NCCCN4C(C)CCCC4C)CC3)s2)cc1` (stereo not given), “inactive”. As to `O=C(CSc1nnc(-c2cccs2)o1)NCC1CN(Cc2ccccc2)CCO1` (stereo not given), the compound was called inactive.

For `Nc1cc(=O)[nH]c(SCc2csc(-c3ccccc3)n2)n1`, the result was inactive. To `CCCOc1cccc(C(=O)NC(=S)Nc2ccc(N3CCN(C)CC3)cc2)c1` belongs “inactive”. As to `CCOC(=O)c1cc(-c2ccc(N3CCOCC3)cc2)nn1-c1ccccc1`, the compound was called inactive.

With `CCOC(=O)CNC(=O)C(Cc1ccccc1)NC(=O)OCc1ccccc1` (stereo not given), the call was inactive.

In the case of `CCCCCc1ccc(-c2cn(Cc3cccc(OC)c3)nn2)cc1`, the call was inactive.

On to `COc1ccc(-c2cc(C3CCN(C(=O)OC(C)(C)C)CC3)[nH]n2)cc1`, for which the compound was classed as inactive. To `COc1ccc(C(=O)OCCNC(=O)c2c(Cl)nc3ccccn23)cc1` belongs “inactive”; to `CCOC(=O)c1sc2nc3n(c(=O)c2c1C)CCC(C)CC3` (stereo not given), “inactive”; to `COc1ccccc1NC(=O)C(C)OC(=O)/C=C/c1ccc2ccccc2n1` (stereo not given), “inactive”. As to `CC(OC(=O)c1cc(Cl)ccc1[N+](=O)[O-])C(=O)NC(C)c1ccc(F)cc1` (stereo not given), the call was inactive. `Cn1c(=O)c2cc(NCc3ccccc3)nnc2n(C)c1=O`: the call was inactive.

In the case of `Cn1c(=O)n(Cc2ccccc2)c(=O)c2c1nc1n2CCCN1C1CCCCC1`, the compound was classed as inactive. As to `Cc1nn(-c2ccccn2)c2c1-c1nc(N3CCOCC3)ncc1CC2`, the call was inactive.

As to `CCOC(=O)CSc1ncc(OC)c(Sc2ccc(OC)cc2)n1`, the compound was called inactive. As to `Cc1ccc(-c2c[n+](CC(=O)N3c4ccccc4Sc4ccccc43)c3n2CCC3)cc1`, the call was inactive. To `C=CCN1CC[C@]23c4c5ccc(O)c4O[C@H]2/C(=N/NC(=O)c2ccccc2)CC[C@@]3(O)[C@H]1C5` belongs “inactive”; to `CCOC(=O)c1sc2ncnc(NCC(c3cccs3)N(C)C)c2c1C` (stereo not given), “inactive”.

For `Cc1c(Cl)c([N+](=O)[O-])nn1Cc1ccc(C(=O)N/N=C\c2cccc(Br)c2)o1`, the call was inactive. `Cc1cc(C(=O)N/N=C/c2ccc(-c3ccc([N+](=O)[O-])cc3Cl)o2)n[nH]1`: the compound was classed as inactive.

Consider `CCn1c(SCC(=O)Nc2ccc3c(c2)oc2ccccc23)nnc1-c1ccc(N)cc1`, for which the call was inactive. On to `CCSCc1nnc(SCC(=O)Nc2cccc(SC)c2)n1C`, for which the compound was classed as inactive.

In the case of `Clc1cc(Cl)cc(Nc2ncn[nH]2)c1`, the outcome was inactive. With `C/C(CC(=O)Nc1ccc(C)c(Cl)c1)=N\NC(=O)Cc1cnc(N)s1` the entry was “inactive”; with `COc1ccc(C(C)=O)cc1COC(=O)c1ccc2ccccc2n1`, “inactive”; with `Cc1ccc(C)c(NNC(N)=S)c1`, “inactive”.

For `O=c1c2c(nc3nc(NCc4ccc(Cl)cc4)[nH]n13)CCC2`, the compound was classed as inactive. With `COc1ccc(CCNc2cc(-c3ccccc3)nc3ncnn23)cc1` the entry was “inactive”; with `COC(=O)CCCCC1SCC(NC(=O)c2ccccc2)C1=O` (stereo not given), “inactive”; with `N#Cc1ccc(CN2CCN(CC(=O)NCCc3ccc(Cl)cc3Cl)CC2)cc1`, “inactive”.

As to `COc1ccc(SN=C2C(C)=CC(=O)C=C2C)cc1`, the outcome was inactive. Regarding `COC(=O)C1C(O)C(C)C(O)C(C)/C=C\C=C(/C)C(=O)Nc2c(C)c(OC(C)=O)c3c(c2O)C(=O)C(C)=C2OCOC(=C23)/C(C)=C/C(C)(O)C(O)C(C)C1O` (stereo not given), the compound was called inactive.

Consider `C/C(=N/Nc1ccnc2cc(Cl)ccc12)c1ccc(O)cc1`, for which the call was inactive. With `CCc1ccc(/C(C)=N/Nc2cc(Cl)nc(C)n2)cc1`, the call was inactive. For the compound `Cc1ccc2c(c1)nnn2C1CCN(CC(=O)N2CCN(c3ccc(F)cc3)CC2)CC1`, the result was inactive.

As to `c1ccc(CCN2CN=C(Nc3nc4ccccc4o3)NC2)cc1`, the result was inactive. As for `C/C(O)=C\c1nc2ccccc2oc1=O`, the call was inactive. To `CN1CCC(=NNC(=O)C(=O)Nc2ccccc2F)CC1` belongs “inactive”; to `O=C(CCN1C(=O)/C(=C/c2ccccc2)SC1=S)Nc1ccccn1`, “inactive”; to `O=C(COC(=O)C1=COCCO1)Nc1cccc(Oc2ccccc2)c1`, “inactive”. On to `CCOc1ccc2nc(/N=C/c3nc(-c4ccccc4)oc3O)sc2c1`, for which the compound was called inactive. Take `Cc1ccc(-c2nnc(C)c(N3CCCC3)n2)cc1`: the compound was called inactive. Take `O=C(c1cc2ccccc2o1)N1CCN(S(=O)(=O)c2ccc(Cl)s2)CC1`: the result was inactive.
